Source: PubChem BioAssay (Johns Hopkins Ion Channel Center)
Rows were chosen to be rich in hits. Some 1.6% of all compounds tested hit in one or more screens of this group.
KCNQ2 enhance = potentiators of rat KCNQ2 potassium channel; Potassium voltage-gated channel subfamily KQT member 2 (Rattus norvegicus), O88943; CHO-K1 KCNQ2, FluxOR thallium flux fluorescence; hits give high values; B-score at 10 µM; 310,000 tested, 0.54% active;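 active = fluorescence ratio B-score at least 3 SD of library B-scores, with initial fluorescence B-score within 3 of them, cut at about 5.3 in these data; same plate scores as AID 2156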;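 also: B-score of peak minus minimum over baseline fluorescence ratio after K+ and Tl+ stimulus; positive B-score means potentiation of KCNQ2 with more thallium influx and brighter signal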
KCNQ2 inh = rat KCNQ2 potassium channel inhibitors, primary screen, cell-based, CHO-K1, FluxOR thallium flux, B-score. B-score at 10 µM. Potassium voltage-gated channel subfamily KQT member 2 (Rattus norvegicus), O88943. 310,000 tested, 1.1% active. AID 2156, 2009. 20 min; hits give low values;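 active = fluorescence ratio B-score at most minus 3 library SDs, with starting brightness B-score within 2 library SDs, cut at about -5.5 in these data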
KCNQ2 block conf = rat KCNQ2 potassium channel inhibitors, confirmation, cell-based, thallium flux. shares compounds with KCNQ2 inh. KCNQ2-expressing cells, inhibition; hits give low values. activity change, negative = inhibition, % at 10 µM. 1,000 tested, 57% active;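 also: 0% = vehicle wells and values are ratio percent relative to vehicle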
KCNQ1 spec = human KCNQ1 channel inhibition, counter-screen for KCNQ2 inhibitor project, cell-based, FluxOR thallium flux | shares compounds with KCNQ2 inh | KCNQ1-expressing cells, FluxOR thallium flux fluorescence; hits give low values | activity change, negative = inhibition, % at 10 µM | 1,000 tested, 15% active | AID 493026, 2011;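 active = activity change at least 3 SD of negative controls below their mean in both duplicate wells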;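 also: CHO cells stably transfected with KCNQ1 and depolarized by potassium stimulus; peak minus minimum fluorescence over baseline after thallium addition; 0% = vehicle negative control and -100% = blank without thallium stimulus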
Target sequence (P51787 whole entry, looked up): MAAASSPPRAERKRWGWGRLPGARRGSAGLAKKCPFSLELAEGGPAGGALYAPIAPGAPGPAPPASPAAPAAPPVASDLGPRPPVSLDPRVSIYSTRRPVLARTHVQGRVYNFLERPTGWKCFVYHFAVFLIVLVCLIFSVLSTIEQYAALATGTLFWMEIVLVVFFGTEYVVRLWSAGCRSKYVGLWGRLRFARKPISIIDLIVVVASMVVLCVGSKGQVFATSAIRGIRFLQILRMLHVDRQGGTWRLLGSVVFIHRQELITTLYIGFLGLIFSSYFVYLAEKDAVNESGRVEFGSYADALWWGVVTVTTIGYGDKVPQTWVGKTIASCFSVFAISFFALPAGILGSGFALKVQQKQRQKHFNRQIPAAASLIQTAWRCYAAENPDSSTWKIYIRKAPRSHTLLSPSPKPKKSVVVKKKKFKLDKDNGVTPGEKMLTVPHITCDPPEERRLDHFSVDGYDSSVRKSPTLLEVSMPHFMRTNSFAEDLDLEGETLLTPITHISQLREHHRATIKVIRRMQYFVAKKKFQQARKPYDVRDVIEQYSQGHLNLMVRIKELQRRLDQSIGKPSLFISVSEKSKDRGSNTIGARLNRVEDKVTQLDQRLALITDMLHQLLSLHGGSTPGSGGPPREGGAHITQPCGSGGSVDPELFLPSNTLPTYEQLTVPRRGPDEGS
CHO parental ctr = thallium flux change in parental CHO cells, counter-screen for KCNQ2 inhibitor project | activity change, % at 10 µM | 1,000 tested, 14% active | hits give low values | shares compounds with KCNQ2 inh;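 also: 0% = vehicle negative controls with stimulus buffer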
KCNQ2 inh confirm = rat KCNQ2 channel inhibitors, confirmation, cell-based, automated patch clamp, single concentration; KCNQ2-expressing cells, automated patch clamp current; calls only at 10 µM; shares compounds with KCNQ2 inh; 550 tested, 49% active
An asterisk follows results filed as active. Unless noted, no rule for the calls is given here.

How did Cc1ccccc1-c1nnc(SCc2ccc(F)cc2)o1 do in these assays?
KCNQ2 enhance: -9.12; KCNQ2 inh: -9.12*; KCNQ2 block conf: inactive; KCNQ1 spec: inactive; CHO parental ctr: inactive

How did CCCSc1ccc([C@@H]2[C@H]3C(=O)N(CC)C(=O)[C@H]3[C@]3(C(=O)OC)CCCCN23)cc1 do in these assays?
KCNQ2 inh: inactive

What do the screens show for `Cc1cc(C)c(OCC(=O)N2CC=C(c3ccccc3)CC2)c(C)c1`?
KCNQ2 enhance: -6.89; KCNQ2 inh: -6.89*; KCNQ2 block conf: -29.0%*; KCNQ1 spec: inactive; CHO parental ctr: inactive; KCNQ2 inh confirm: inactive

Results for C=CCn1c(=O)c(C(=O)Nc2cccnc2)c(O)c2ccccc21 ?
KCNQ2 inh: inactive

Results for CC1CCC(=C(C#N)c2nc(-c3cc4ccccc4oc3=O)cs2)CC1 (centres undefined) ?
KCNQ2 enhance: -8.52; KCNQ2 inh: -8.52*; KCNQ2 block conf: inactive; KCNQ1 spec: inactive; CHO parental ctr: inactive

How did COc1cccc(CC(=O)Nc2ccc3nc(C)sc3c2)c1 do in these assays?
KCNQ2 inh: inactive

What do the screens show for `Cc1onc(-c2ccccc2)c1C(=O)OCC(=O)Nc1ccc2c(c1)OCO2`?
KCNQ2 inh: inactive

What do the screens show for `Oc1c(Br)cc(/C=N/Nc2ccc(Cl)nn2)cc1Br`?
KCNQ2 enhance: 2.64; KCNQ2 inh: inactive

How did CCOC(=O)c1nn(-c2ccccc2Cl)c(=O)cc1OCC(=O)Nc1cccc(OC)c1 do in these assays?
KCNQ2 enhance: 0.25; KCNQ2 inh: inactive

Results for COc1ccc(CNC(=O)C2CCC(CNS(=O)(=O)c3ccc(C)cc3)CC2)cc1 (centres undefined) ?
KCNQ2 inh: inactive

How did O=C(CCc1nnc(CCCc2ccccc2)o1)NCCCC1CCCC1 do in these assays?
KCNQ2 inh: inactive

Results for COc1cccc(OC)c1C(=O)Nc1ccccc1NC(=O)c1c(OC)cccc1OC ?
KCNQ2 enhance: 0.06; KCNQ2 inh: inactive

How did CC1(C)C(C=C(Cl)Cl)C1C(=O)N/N=C/c1ccccc1F (centres undefined) do in these assays?
KCNQ2 enhance: -9.88; KCNQ2 inh: -9.88*; KCNQ2 block conf: -28.0%*; KCNQ1 spec: inactive; CHO parental ctr: inactive; KCNQ2 inh confirm: active

How did CCCc1c(C(=O)NNc2cccc(Cl)c2)cnn1-c1ccccc1 do in these assays?
KCNQ2 inh: inactive

Results for CCOc1ccc(C2=NNC(c3cccnc3)=Nc3ccc(OC)cc32)cc1 ?
KCNQ2 inh: inactive

How did CCOc1cc(CNS(=O)(=O)c2ccc3c(c2)CC(=O)N3C)cc(OCC)c1OCC do in these assays?
KCNQ2 enhance: 0.59; KCNQ2 inh: inactive

What do the screens show for `CC(C)C[C@H](NC(=O)[C@H](Cc1ccccc1)n1c(=O)[nH]c2ccccc2c1=O)C(=O)N1CCC[C@H]1C(=O)O`?
KCNQ2 enhance: 0.72; KCNQ2 inh: inactive

Results for C=CCSC1=C(C#N)C(c2ccccc2)CC(=O)N1 (centres undefined) ?
KCNQ2 enhance: 0.71; KCNQ2 inh: inactive

How did COc1cccc(N/C(C)=C/C(=O)c2ccc(Br)cc2)c1 do in these assays?
KCNQ2 enhance: -7.58; KCNQ2 inh: -7.58*; KCNQ2 block conf: -41.0%*; KCNQ1 spec: -47.0%*; CHO parental ctr: -33.0%*; KCNQ2 inh confirm: inactive

How did CN(C)C(=O)COc1ccc(S(=O)(=O)c2ccc(OCC(=O)N(C)C)cc2)cc1 do in these assays?
KCNQ2 enhance: 0.2; KCNQ2 inh: inactive

What do the screens show for `Cc1cc(C)n(CCC(=O)N2CCN(S(=O)(=O)c3ccccc3)CC2)n1`?
KCNQ2 enhance: 1.84; KCNQ2 inh: inactive

How did CN(CC(=O)NCCCc1ccccc1)Cc1ccc(Br)cc1 do in these assays?
KCNQ2 inh: inactive

What do the screens show for `Cc1c[nH]c2cccc(OCC(CNC(C)(C)C)OC(=O)c3ccccc3)c12` (centres undefined)?
KCNQ2 inh: inactive

What do the screens show for `COCC(=O)N1CCC(n2nccc2NC(=O)c2ccccc2OC)CC1`?
KCNQ2 inh: inactive

What do the screens show for `O=C(NCC1CCCO1)c1ccc(COc2ccccc2Br)cc1` (centres undefined)?
KCNQ2 enhance: 5.3*; KCNQ2 inh: inactive

Results for CCOc1ccccc1NC(=O)C(OC(=O)c1ccc(O)cc1)c1ccccc1 (centres undefined) ?
KCNQ2 inh: inactive

Results for Cn1cc([N+](=O)[O-])c(C(=O)Nc2cc(Oc3ccccc3)cc([N+](=O)[O-])c2)n1 ?
KCNQ2 enhance: 1.61; KCNQ2 inh: inactive

What do the screens show for `O=[N+]([O-])c1cccc(/C=N/Nc2nc(N3CCCCC3)nc(N3CCCCC3)n2)c1`?
KCNQ2 enhance: -7.67; KCNQ2 inh: -7.67*; KCNQ2 block conf: -34.0%*; KCNQ1 spec: inactive; CHO parental ctr: inactive; KCNQ2 inh confirm: inactive

Results for Cc1ccccc1NC(=O)c1c(-c2ccccc2)noc1C ?
KCNQ2 enhance: -9.54; KCNQ2 inh: -9.54*; KCNQ2 block conf: inactive; KCNQ1 spec: inactive; CHO parental ctr: inactive

How did COc1ccc(NC(=O)c2c3c(nc4ccccc24)CCN(Cc2ccccc2)C3)c(OC)c1 do in these assays?
KCNQ2 enhance: -11.4; KCNQ2 inh: -11.4*; KCNQ2 block conf: inactive; KCNQ1 spec: inactive; CHO parental ctr: inactive

How did CN(C)c1ccccc1C(=O)N1CCCC(C(=O)c2ccc3ccccc3c2)C1 (centres undefined) do in these assays?
KCNQ2 inh: inactive

Results for COc1ccc(OCCC(=O)OCC(=O)Nc2ccc(S(=O)(=O)N3CCOCC3)cc2)cc1 ?
KCNQ2 enhance: 0.1; KCNQ2 inh: inactive

How did Cc1ccc(C(=O)/C=C/C(=O)c2ccc(C)cc2)cc1 do in these assays?
KCNQ2 enhance: -7.53; KCNQ2 inh: -7.53*; KCNQ2 block conf: inactive; KCNQ1 spec: inactive; CHO parental ctr: inactive

Results for O=C(Cc1ccccc1)NC1c2ccccc2-c2ccccc21 ?
KCNQ2 enhance: -6.75; KCNQ2 inh: -6.75*; KCNQ2 block conf: inactive; KCNQ1 spec: inactive; CHO parental ctr: inactive

What do the screens show for `Cc1noc(C)c1CSc1nc2ccccc2c(=O)n1-c1ccc(F)cc1F`?
KCNQ2 enhance: -7.26; KCNQ2 inh: -7.26*; KCNQ2 block conf: -20.5%*; KCNQ1 spec: inactive; CHO parental ctr: inactive; KCNQ2 inh confirm: active

What do the screens show for `Cc1c(C(N)=O)c(-c2ccccc2)nn1-c1ccccc1`?
KCNQ2 enhance: 0.5; KCNQ2 inh: inactive
